LmPK inhibitor: qHTS Assay for Inhibitors of Leishmania Mexicana Pyruvate Kinase (LmPK); Q27686; purified LmPK, Kinase-Glo ATP luminescence, 1 h; Potency, µM (series often up to 57.5 µM), usual class: inhibitors; 290,000 compounds, 0.37% hits; AID 1721, 2009
Target sequence (Q27686 whole entry, looked up): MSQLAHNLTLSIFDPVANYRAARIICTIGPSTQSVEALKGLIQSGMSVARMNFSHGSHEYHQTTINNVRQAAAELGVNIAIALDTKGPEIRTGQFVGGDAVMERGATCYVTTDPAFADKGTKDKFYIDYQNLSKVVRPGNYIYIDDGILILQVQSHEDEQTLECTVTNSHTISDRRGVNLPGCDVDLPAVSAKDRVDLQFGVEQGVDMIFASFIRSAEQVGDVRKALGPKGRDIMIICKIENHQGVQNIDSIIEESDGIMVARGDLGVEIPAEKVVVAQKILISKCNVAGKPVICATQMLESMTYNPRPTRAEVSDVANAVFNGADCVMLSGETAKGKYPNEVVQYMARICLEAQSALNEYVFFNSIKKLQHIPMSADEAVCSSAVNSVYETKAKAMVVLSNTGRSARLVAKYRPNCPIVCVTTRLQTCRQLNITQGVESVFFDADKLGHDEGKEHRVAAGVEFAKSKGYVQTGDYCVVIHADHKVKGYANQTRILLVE
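Kinase-Glo luminescence read after 1 h RT reaction of 0.1 nM LmPK with 0.5 mM PEP and 0.1 mM ADP. Activity scaled between uninhibited and enzyme-free controls.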
CHX counter: Cycloheximide Counterscreen for Small Molecule Inhibitors of Shiga Toxin. cell reporter, cycloheximide protein synthesis inhibition counterscreen. max response, %. 300,000 compounds, 12% hits. AID 2314, 2010; in the data active = max response mostly above about 13%, no sharp cut-off; inactive = mostly below about 14%; note: read at 38.3 µM for the half of the compounds with a filed dose
TbPYK inhibitor: qHTS of Trypanosoma Brucei Inhibitors. pyruvate kinase (Trypanosoma brucei), Q57TT1. TbPYK enzyme, Kinase-Glo Plus ATP luminescence, 45 min. Potency, µM (series often up to 76.8 µM), actives largely listed as inhibitors. 410,000 compounds, 0.12% hits; note: nearly all actives have a fitted effect of over 50% in size
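Activity of T. brucei pyruvate kinase was followed by Kinase-Glo Plus luminescence after the enzyme reacted 45 min at room temperature with 130 uM ADP (final) and substrate. Test compounds were added before ADP at multiple concentrations.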
Shiga toxin inh: A qHTS for Small Molecule Inhibitors of Shiga Toxin. Vero cells, Shiga toxin protein synthesis inhibition reporter. inhibition, % at 38.7 µM. 290,000 compounds, 9.2% hits. AID 2315, 2010; in the data active = inhibition mostly above about 28%, no sharp cut-off; inactive = mostly below about 43%
FBPA Giardia inh: qHTS Assay for Inhibitors of Fructose-1,6-bisphosphate Aldolase from Giardia Lamblia; Potency, µM (titrated, usually from 59.6 µM), actives largely listed as inhibitors; A8B2U2; purified Giardia FBPA; 290,000 compounds, 0.71% hits; note: nearly all actives have a fitted effect of over 55% in size
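40 nM FBPA preincubated 10 min at RT with compound (up to 57.5 uM final), then substrate plus GAPDH/TPI/NAD/arsenate coupling and diaphorase/resazurin added. Fluorescence read after 20 min at RT, 525/598 nm.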
Sm TGR inh: qHTS Assay for the Inhibitors of Schistosoma Mansoni Peroxiredoxins. purified TGR, DTNB reduction, TNB absorbance 405 nm. Potency, µM (series often up to 114 µM), usual class: inhibitors. 360,000 compounds, 3% hits; note: nearly all actives have a fitted effect of over 60% in size
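First, TGR (20 nM dispensed) and NADPH were mixed with compound. Second, a 15 min room-temperature incubation followed. Third, further NADPH and then DTNB were added to start the reaction. Finally, TNB absorbance was monitored kinetically.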
Numbers stand for hits; n = inactive; u = inconclusive; x = no result given; + = active, no number; [ ] = dose if it differs, or a comment. This excerpt belongs to a sample that is enriched for hits. Unless noted, calls come from the whole dose curve; as a rule, active = well fitted curve in the direction sought with a large enough effect; inconclusive = small, poorly fitted or top-dose-only effect, or another doubt; inactive = no such curve, though single readings can be large; an effect the other way counts as inactive or inconclusive.

SMILES	LmPK inhibitor	CHX counter	TbPYK inhibitor	Shiga toxin inh	FBPA Giardia inh	Sm TGR inh
CCOc1cc(/C=N/O)cc(Br)c1OCC	n	n	n	n	n	n
COc1ccc(OC)c(S(=O)(=O)Nc2cc3c(cc2N2CCCC2)n(C)c(=O)c(=O)n3C)c1	n	n	u	n	u	32µM
CCC(=O)Nc1nc(-c2ccccc2)ns1	n	32	x	61	n	n
COc1cc(NC(=O)c2ccc3oc(=O)c(S(=O)(=O)c4ccccc4)cc3c2)cc(OC)c1	x	x	n	x	x	n
CCn1c2c(c(=O)n3ncc(C(=O)N4CCN(c5ccc(Cl)cc5)CC4)c13)CN(Cc1ccc(OC)cc1)CC2	x	x	n	x	x	n
CCOc1ccc(CNC(=O)c2cc3c(=O)n(Cc4cccs4)ccc3nc2C)cc1	x	x	n	x	x	n
COc1ccc(NC(=O)c2ccc3c(=O)n4c(nc3c2)CCCCC4)cc1	n	21	n	n	x	n
Cc1ccc(CNC(=O)c2c(C)oc3ncnc(N4CCOCC4)c23)cc1	x	x	n	x	x	n
O=C(O)C1Nc2c(O)cc(Cl)c([N+](=O)[O-])c2C2C=CCC12 (stereo not drawn)	u	n	n	n	u	3.5µM
COc1ccc(C2C(=O)N(C3CCCCCC3)CC(=O)N2CCc2ccc(OC)c(OC)c2)cc1 (stereo not drawn)	x	x	n	x	x	n
CC(/C=C/c1ccco1)=N\NC(=O)c1cc(C)[nH]n1	n	n	n	n	u	28µM
COc1ccc(C(=O)N/N=C/c2sc(=O)n(Cc3cccc(C(=O)O)c3)c2Cl)cc1	n	n	n	n	n	22µM
COc1ccc(C(=O)COc2ccccc2C#N)cc1	n	28	n	60	n	n
Cc1cc(C=C2C(=O)c3ccccc3C2=O)c(C)n1-c1ccc(C(=O)O)cc1	n	n	n	n	u	n
COc1cccc(COc2ncnc3sccc23)c1	n	n	n	n	n	n
O=C(Nc1cccc(O)c1)c1cc(-c2ccccc2F)no1	x	x	n	x	x	n
CCN1C(=O)/C(=C/N(C)c2ccccc2)OC1=S	n	25	n	67	n	n
O=C(C1=C[C@@H](C2CCCCC2)C[C@@H](OCCCCO)O1)N1CCOCC1	n	n	n	n	n	n
CC(C)N1CCC1(C)C(=O)Nc1ccc(-n2cccc2)cc1 (stereo not drawn)	x	x	n	x	x	x
CCC(=O)Nc1ccc2c(c1)ncn2-c1ccc(OC)cc1	n	45.5	n	66.0	n	n
Cc1ccc(NC(=O)C2C3CCCC2C3c2ccccc2)cc1 (stereo not drawn)	n	n	n	n	n	n
COc1ccc(OC)c2nc(-c3ccncc3)ccc12	n	15	n	n	n	n
Cc1ccc(OCC(=O)OCc2cc(=O)n3nc(-c4cccs4)sc3n2)cc1C	x	x	n	x	x	n
COc1ccc(Nc2nc(-c3cc4cccc(OC)c4oc3=O)cs2)cc1	n	21.2	n	n	n	n
CCOc1ccccc1CNC(=O)c1ccc2nc(N3CCC(C)CC3)sc2c1	x	x	n	x	x	n
SMILES	LmPK inhibitor	CHX counter	TbPYK inhibitor	Shiga toxin inh	FBPA Giardia inh	Sm TGR inh
Cc1cc([N+](=O)[O-])ccc1NC(=O)c1csc(C)c1C	n	63.4	n	98.6	n	n
COc1ccc(C(=O)CNc2ccc(C)cc2C)cc1	n	25	n	n	n	n
Cc1ccc(N2CC(C(=O)N3CCCc4ccccc43)CC2=O)cc1 (stereo not drawn)	n	n	n	n	n	n
CCOC(=O)c1c(S(=O)(=O)NCC(=O)N(C)Cc2ccccc2)c(C)n(C)c1C	x	x	n	x	x	n
CN(C)S(=O)(=O)c1ccc(C(=O)OCCc2ccccc2)cc1	n	39.3	n	n	n	n
O=c1[nH]c(C2CC2)nc2sc3c(c12)CCCC3	n	n	n	n	n	x
CCN(CC)CCN1C(=O)C(O)=C(C(=O)c2cccs2)C1c1ccc(C)o1 (stereo not drawn)	n	22	n	27	n	28µM
COc1ccc(NC(=O)/C(Cl)=C(/Cl)S(=O)Cc2ccccc2Cl)cn1 (stereo not drawn)	n	n	n	n	n	0.089µM
Cc1cccnc1C(NC(=O)C1CCN(CCCc2ccccc2)CC1)c1ccc(F)cc1 (stereo not drawn)	x	x	n	x	x	x
O=C(NCCc1ccccc1F)c1ccc2c(c1)OCCO2	u	n	n	n	n	n
O=C(NCCc1ccc(F)cc1)C(=O)NCC(c1cccs1)S(=O)(=O)c1ccccc1 (stereo not drawn)	x	x	n[15.4 µM]	x	x	n
COc1ccc(NC(=O)CC2C(=O)N(c3ccc(OC)cc3)C(=S)N2NC(=O)c2cccc(F)c2)cc1 (stereo not drawn)	n	n	n	n	n	n
COC(=O)/C(C#N)=C/c1ccc(N2CCOCC2)c([N+](=O)[O-])c1	n	n	n	n	n	n
CC(=O)Nc1ccc(-n2cc(-c3ccccc3)[nH]c2=S)cc1	u	n	3.2µM	n	n	n
Fc1ccc(-n2nnc(-c3ccnc4ccccc34)n2)cc1	n	40	n	44	n	n
O=C(/C=C/c1ccc(O)c(O)c1)OC1C(O)CC(OC(=O)/C=C/c2ccc(O)c(O)c2)(C(=O)O)CC1O (stereo not drawn)	2µM	n	u	n	n	n
Cc1ccc(-c2cc3ccccc3nc2N2CCCC2)cc1	n	n	n	n	n	n
O=C(CN(c1ccccc1F)S(=O)(=O)c1ccccc1)Nc1ccc2c(c1)OCCO2	n	47.6	n	120.2	x	n
Nc1nnnn1-c1ccccc1	x	x	n	x	x	x
Cc1ccc(N2CCN(/N=C/c3sccc3C)CC2)cc1	n	12	n	n	n	n
CCc1nc(SCc2ccccc2C)n[nH]1	n	21	n	n	u	n
Cc1ccc(-c2csc(NC(=O)c3c(C)noc3C)n2)cc1	x	x	n	x	x	n
Cn1c(-c2ccc3ccccc3n2)nc2cnccc21	n	27	n	49	n	n
Cc1cccc(C(=O)N2CCCC(N3CCN(c4ccccc4)CC3)C2)n1 (stereo not drawn)	n	n	n	n	n	n
CC(C)(C)c1ccc(C2Sc3ccccc3NC3=C2C(=O)c2ccccc23)cc1 (stereo not drawn)	x	x	n	x	x	n
SMILES	LmPK inhibitor	CHX counter	TbPYK inhibitor	Shiga toxin inh	FBPA Giardia inh	Sm TGR inh
O=C(CCc1nnc(CCC2CCCCC2)o1)NCCc1ccccn1	n	n	n	n	n	n
CC(=O)NCCc1nc2cc(NC(=O)c3cccs3)ccc2n1C	n	n	n	n	n	n
CCc1ccc(N2C(=O)NC(=O)/C(=C\c3cccn3CCOc3ccc(C(C)C)cc3)C2=O)cc1	n	73	n	+	n	u
Nc1nonc1-n1nnc(C(=O)N/N=C/c2ccc(OCc3cccc(Cl)c3)cc2)c1CN1CCCCC1	n	27	n	n	n	n
O=C(c1ccncc1)N1CCC2(CCCN(Cc3nccs3)C2)CC1	x	x	n	x	n	x
Cc1nn(CC(=O)Nc2ccc(N3CCOCC3)cc2)c(C)c1Cl	n	8.8	n	n	x	n

Source: PubChem (National Center for Advancing Translational Sciences (NCATS))
